Source: PubChem BioAssay (EPA / NIEHS)
Results filed as inconclusive are left out. The source made the active and inactive calls. The calls were made as follows, unless noted: active = hit-call score of the fitted dose curve at least 0.9, where 1 is the maximum; inactive = score below 0.9.

Experiments:
[1] = target: Transcription factor Sp1 (Homo sapiens) (UniProt P08047); experiment: ATG_Sp1_CIS: Attagene CIS-FACTORIAL HepG2 Assay for human Specificity Protein 1 (Sp1) (AID 2282961); settings: HepG2 Sp1 cis-reporter transcription, actives raise or lower the signal
Summary of the method: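 Read-out: fluorescence of 6-FAM-labeled, HpaI-digested RT-PCR products separated by capillary electrophoresis. HepG2 cells carried transfected cis-element reporter units and were exposed to chemicals for 24 h; gain or loss of signal fitted relative to DMSO.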

[2] = ATG_SREBP_CIS: Attagene CIS-FACTORIAL HepG2 Assay for human Sterol Regulatory Element Binding (SREBP) (AID 2282962); settings: HepG2 Attagene cis-factorial SREBP reporter, mRNA; actives raise or lower the signal
Summary of the method: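 mRNA induction of transfected cis-promoter reporters in HepG2 cells, 24 h post-dose. Detection: RT-PCR with 6-FAM-labelled products, HpaI digest, capillary electrophoresis. DMSO served as negative control and baseline.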

[3] = ATG_TA_CIS: Attagene CIS-FACTORIAL HepG2 Assay for human TA Basal Promoter (AID 2282964); settings: HepG2 Attagene CIS-factorial TA basal promoter reporter; actives raise or lower the signal
Summary of the method: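 HepG2 cells transiently transfected with multiple reporter units under cis promoter elements, reporting endogenous transcription factor activity; this endpoint tracks the TA basal promoter as background control. Reporter mRNA after 24 h dosing measured by RT-PCR/capillary electrophoresis; bidirectional fits versus DMSO.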

[4] = ATG_TCF_b_cat_CIS: Attagene CIS-FACTORIAL HepG2 Assay for human T-Cell-Factor with beta-catenin (TCF/b-cat) (AID 2282965); settings: HepG2 TCF/beta-catenin cis-reporter transcription, actives raise or lower the signal
Summary of the method: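 HepG2, transient MRTU transfection, cis-element-driven reporters (endogenous TFs). 24 h compound exposure. Readout: reporter mRNA by RT-PCR + 6-FAM primer extension, HpaI digest, capillary electrophoresis. Gain/loss fit vs DMSO baseline.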

[5] = ATG_TAL_CIS: Attagene CIS-FACTORIAL HepG2 Assay for human TAL Basal Promoter (AID 2282966); settings: HepG2 Attagene cis-factorial TAL promoter reporter; actives raise or lower the signal;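 also: background control endpoint measuring basal TAL promoter reporter mRNA not a specific factor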
Summary of the method: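 HepG2 cells transiently transfected with multiplexed cis-promoter reporter units, dosed 24 h. Reporter mRNA quantified by RT-PCR, 6-FAM labelling, HpaI digestion and capillary electrophoresis; TAL basal promoter serves as background control, fitted bidirectionally versus DMSO.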

[6] = ATG_TGFb_CIS: Attagene CIS-FACTORIAL HepG2 Assay for human Transforming Growth Factor (TGF) (AID 2282967); settings: HepG2 Attagene CIS TGFb reporter, mRNA transcription; actives raise or lower the signal
Summary of the method: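 HepG2 cells transiently transfected with cis-promoter-driven multiple reporter units measure endogenous TF activity; reporter mRNA quantified at 24 h by RT-PCR, FAM labeling, HpaI digestion and capillary electrophoresis. Bidirectional fit vs DMSO.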

[7] = ATG_VDRE_CIS: Attagene CIS-FACTORIAL HepG2 Assay for human Vitamin D Receptor Element (VDRE) (AID 2282968); settings: HepG2 VDRE cis-reporter transcription, actives raise or lower the signal
Summary of the method: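 Transiently transfected HepG2 cells carrying cis-regulated reporter transcription units were exposed for 24 h. Reporter mRNA was measured by RT-PCR with fluorescent labelling and capillary electrophoresis, and fitted in both directions against DMSO.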

[8] = target: Estrogen receptor (Homo sapiens) (UniProt P03372); experiment: ATG_ERa_TRANS: Attagene TRANS-FACTORIAL HepG2 Assay for human Estrogen Receptor alpha (ERa) (AID 2282970; active = hit-call score of the fitted dose curve at least 0.9, where 1 is the maximum); settings: HepG2 Attagene TRANS ERa GAL4 reporter, mRNA
Summary of the method: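 HepG2 cells transiently transfected with multiplexed GAL4-UAS reporter units read out chimeric NR-Gal4 activity. After 24 h compound exposure, reporter mRNA was quantified by RT-PCR, 6-FAM labeling, HpaI digestion and capillary electrophoresis, relative to DMSO.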

[9] = target: Nuclear receptor subfamily 1 group I member 3 (Homo sapiens) (UniProt Q14994); experiment: ATG_CAR_TRANS: Attagene TRANS-FACTORIAL HepG2 Assay for human Constitutive Androstane Receptor (CAR) (AID 2282969; active = hit-call score of the fitted dose curve at least 0.9, where 1 is the maximum;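 also: activators raise reporter mRNA above DMSO so AC50 marks induction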); settings: HepG2 Attagene TRANS-FACTORIAL CAR reporter
Summary of the method: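 HepG2 cells transiently transfected with GAL4-UAS reporter units; TRANS format reads activity of exogenous chimeric NR-Gal4 protein. After 24 h dosing, reporter mRNA quantified by RT-PCR, 6-FAM labelling and capillary electrophoresis; gain of signal fitted against DMSO.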

[10] = target: Signal transducer and activator of transcription 3 (Homo sapiens) (UniProt P40763); experiment: ATG_STAT3_CIS: Attagene CIS-FACTORIAL HepG2 Assay for human Signal Transducer and Activator of Transcription 3 (STAT3) (AID 2282963); settings: HepG2, Attagene cis-factorial STAT3 reporter transcription; actives raise or lower the signal
Summary of the method: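 HepG2 cells transiently transfected with multiple cis-element-driven reporter units report endogenous transcription factor activity. After 24 h compound exposure, reporter mRNA is measured by RT-PCR, 6-FAM labelling, HpaI digestion and capillary electrophoresis. Fitted bidirectionally versus DMSO.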

Measured: AC50

Sequence of Nuclear receptor subfamily 1 group I member 3 (Homo sapiens) (Q14994 whole entry, looked up, the tested form may be a part): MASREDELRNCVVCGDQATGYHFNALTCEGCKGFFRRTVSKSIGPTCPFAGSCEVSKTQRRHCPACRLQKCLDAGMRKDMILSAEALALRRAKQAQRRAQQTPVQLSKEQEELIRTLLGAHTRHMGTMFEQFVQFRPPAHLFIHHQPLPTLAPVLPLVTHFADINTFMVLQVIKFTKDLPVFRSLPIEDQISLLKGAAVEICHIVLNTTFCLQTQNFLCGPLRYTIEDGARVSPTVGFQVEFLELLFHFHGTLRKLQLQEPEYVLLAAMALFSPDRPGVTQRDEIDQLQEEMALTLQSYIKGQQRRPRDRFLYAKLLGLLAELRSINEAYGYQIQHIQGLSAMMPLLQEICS
Sequence of Estrogen receptor (Homo sapiens) (P03372 whole entry, looked up, the tested form may be a part): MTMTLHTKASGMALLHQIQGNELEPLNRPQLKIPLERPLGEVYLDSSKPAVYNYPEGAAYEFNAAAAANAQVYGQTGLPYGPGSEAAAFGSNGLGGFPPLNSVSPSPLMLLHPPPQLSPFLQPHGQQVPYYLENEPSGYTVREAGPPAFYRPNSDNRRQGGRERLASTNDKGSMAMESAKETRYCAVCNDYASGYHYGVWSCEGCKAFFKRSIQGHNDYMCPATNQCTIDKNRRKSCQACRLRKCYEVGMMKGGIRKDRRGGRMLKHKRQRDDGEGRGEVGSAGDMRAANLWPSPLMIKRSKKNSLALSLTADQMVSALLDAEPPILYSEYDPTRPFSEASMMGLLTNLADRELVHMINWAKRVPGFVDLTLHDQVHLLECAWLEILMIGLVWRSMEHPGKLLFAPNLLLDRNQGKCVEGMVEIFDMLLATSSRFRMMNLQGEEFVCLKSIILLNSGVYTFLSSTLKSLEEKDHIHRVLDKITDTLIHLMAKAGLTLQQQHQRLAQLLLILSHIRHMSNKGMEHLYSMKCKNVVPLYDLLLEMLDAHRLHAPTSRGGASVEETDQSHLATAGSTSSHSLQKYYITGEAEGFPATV
Sequence of Transcription factor Sp1 (Homo sapiens) (P08047 whole entry, looked up): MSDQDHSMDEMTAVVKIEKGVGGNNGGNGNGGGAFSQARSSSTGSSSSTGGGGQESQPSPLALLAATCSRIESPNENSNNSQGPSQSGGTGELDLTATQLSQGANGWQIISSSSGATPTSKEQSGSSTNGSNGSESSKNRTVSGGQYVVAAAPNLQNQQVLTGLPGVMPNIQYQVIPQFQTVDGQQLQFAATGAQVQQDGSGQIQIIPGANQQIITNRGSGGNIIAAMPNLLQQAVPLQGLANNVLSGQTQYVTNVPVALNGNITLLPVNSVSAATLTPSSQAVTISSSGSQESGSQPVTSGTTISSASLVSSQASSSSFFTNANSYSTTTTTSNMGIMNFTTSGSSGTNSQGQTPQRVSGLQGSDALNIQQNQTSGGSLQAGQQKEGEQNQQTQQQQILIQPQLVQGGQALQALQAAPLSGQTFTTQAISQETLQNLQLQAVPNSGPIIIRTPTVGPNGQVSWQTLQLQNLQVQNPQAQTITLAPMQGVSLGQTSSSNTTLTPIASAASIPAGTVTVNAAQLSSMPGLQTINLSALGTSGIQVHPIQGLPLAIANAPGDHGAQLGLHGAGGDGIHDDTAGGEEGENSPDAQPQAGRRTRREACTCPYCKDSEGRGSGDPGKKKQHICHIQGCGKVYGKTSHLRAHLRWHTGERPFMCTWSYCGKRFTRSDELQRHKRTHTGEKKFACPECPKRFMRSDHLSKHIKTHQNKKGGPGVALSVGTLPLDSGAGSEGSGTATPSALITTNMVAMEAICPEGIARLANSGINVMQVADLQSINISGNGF
Sequence of Signal transducer and activator of transcription 3 (Homo sapiens) (P40763 whole entry, looked up): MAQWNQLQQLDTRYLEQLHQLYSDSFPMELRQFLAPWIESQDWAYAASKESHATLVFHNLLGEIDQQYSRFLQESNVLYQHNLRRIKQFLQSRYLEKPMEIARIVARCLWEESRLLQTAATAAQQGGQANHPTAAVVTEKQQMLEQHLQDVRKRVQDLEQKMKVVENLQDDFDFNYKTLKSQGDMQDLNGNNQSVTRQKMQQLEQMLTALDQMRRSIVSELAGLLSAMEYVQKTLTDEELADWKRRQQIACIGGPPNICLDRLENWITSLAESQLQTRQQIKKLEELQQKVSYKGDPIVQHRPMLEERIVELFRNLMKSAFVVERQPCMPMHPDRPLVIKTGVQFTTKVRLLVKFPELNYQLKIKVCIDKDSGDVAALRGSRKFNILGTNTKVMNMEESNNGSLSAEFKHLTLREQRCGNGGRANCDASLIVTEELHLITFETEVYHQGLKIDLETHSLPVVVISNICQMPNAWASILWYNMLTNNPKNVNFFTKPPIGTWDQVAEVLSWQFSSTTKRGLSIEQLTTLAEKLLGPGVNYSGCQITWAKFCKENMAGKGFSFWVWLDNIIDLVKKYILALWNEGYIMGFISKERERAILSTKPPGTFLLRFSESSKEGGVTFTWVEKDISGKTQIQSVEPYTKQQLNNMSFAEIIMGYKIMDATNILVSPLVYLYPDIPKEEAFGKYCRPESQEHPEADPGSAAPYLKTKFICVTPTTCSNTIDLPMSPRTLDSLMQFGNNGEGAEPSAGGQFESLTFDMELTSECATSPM

OCCCCO
not listed: [8] | [9] | [10]
inactive: all other assays above

[Cl][Sn]([c]1ccccc1)([c]1ccccc1)[c]1ccccc1
inactive: [2] | [4] | [6] | [8]
active: [1] 1660 nM | [3] 251 nM | [5] 1130 nM | [7] 240 nM

CCCCCCCCCCCCOS(=O)(=O)O
inactive: [1] | [2] | [3] | [4] | [5]

CCN(CC)C(=O)C(Cl)=C(C)OP(=O)(OC)OC
not listed: [8] | [9] | [10]
inactive: all other assays above

Cc1ccc(OP(=O)(Oc2ccc(C)cc2C)Oc2ccc(C)cc2C)c(C)c1
active: [1] 26200 nM | [7] 534 nM
not listed: [10]
inactive: all other assays above

Cc1ccccc1OP(=O)(Oc1ccccc1C)Oc1ccccc1C
active: [1] 71800 nM | [6] 56100 nM | [7] 533 nM | [8] 1300 nM
inactive: [2] | [10] | [4] | [9]

C=CC(Cl)CCl (stereo not drawn)
not listed: [8] | [9] | [10]
inactive: all other assays above

O=C(CCl)NCO
active: [6] 765 nM
not listed: [8] | [10]
inactive: all other assays above

CN(N=O)c1ccc([N+](=O)[O-])cc1
not listed: [10]
inactive: all other assays above

C=CC(=O)[O][Sn]([CH2]CCC)([CH2]CCC)[CH2]CCC
inactive: [4] | [5]
active: [1] 504 nM | [2] 189 nM | [6] 367 nM | [7] 266 nM

CN(C)C(=S)S
inactive: [1] | [2] | [4] | [5] | [6] | [7]

C1CCC(C2CCCCC2)CC1
active: [8] 27900 nM
not listed: [3] | [5]
inactive: all other assays above

OC(Cc1ccccc1Cl)(Cn1cncn1)C1(Cl)CC1 (stereo not drawn)
active: [7] 26000 nM | [8] 13700 nM
not listed: [10]
inactive: all other assays above

OC(c1ccc(Cl)cc1)(c1ccc(Cl)cc1)c1cccnc1
not listed: [9] | [10]
inactive: all other assays above

CCOc1ccc(N)cc1
not listed: [9] | [10]
inactive: all other assays above
